TWEAK-Fn14 inh: blocks TWEAK-Fn14 interaction in a reporter cell assay; AID 1159606; inhibition, % at 10 µM; actives 2% (n = 360,000); TWEAK-stimulated Fn14 reporter cells, luciferase luminescence, 8 h; in the data active = inhibition above about 50%
TROY NFkB inh: TROY signaling inhibition. actives 0.98% (n = 360,000). Q293 LMP1-TROYcd NF-kB luciferase reporter, 4 h. inhibition, % at 10 µM;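 active = compounds whose plate-normalised and pattern-corrected inhibition of the luciferase reporter signal at the single screening dose is 50% or more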
LMP1 NFkB inh: inhibitors of Epstein-Barr LMP1-induced NF-kappaB reporter; inhibition, % at 12.5 µM; AID 504558; actives 0.69% (n = 350,000); LMP1-induced NF-kappaB luciferase reporter cells, luminescence; in the data active = inhibition above about 41%; inconclusive = no clear call, values can overlap the other calls;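 note: 0% = neutral control wells and 100% = reference inhibitor control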
TRPM1 prom inh: MITF TRPM1 promoter inhibition in SK-MEL-5 cells. SK-MEL-5 TRPM1 promoter luciferase, 24 h. inhibition, % at 12.5 µM. AID 488899. actives 0.83% (n = 330,000);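 active = mean inhibition across replicates of 60% or more, whatever share of single replicates reaches that level; inconclusive = some that reach 60%, reason not given; inactive = mean inhibition across replicates below 60%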
Shn3 inh set2: inhibitors of Schnurri-3 3'UTR reporter in osteoblasts; inhibition, % at 12.5 µM; actives 0.52% (n = 360,000); Clone20 osteoblast Shn3 3'UTR firefly luciferase, 24 h;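 active = mean inhibition of at least 75% with every replicate also reaching 75%; inconclusive = mean inhibition at least 75% but some replicate below; inactive = mean inhibition below 75%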;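 note: 0% = median of neutral control wells and 100% = pilot-screen positive control compound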
Peg3 promoter: inhibitors of Peg3 promoter; HeLa PEG-Prom luciferase reporter, luminescence, overnight; AID 588405; inhibition, % at 20 µM; actives 1.7% (n = 360,000);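 active = inhibition of at least 50% at 20 µM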
Starred values were filed as active, the others as inactive; ? = inconclusive; nt = no result shown; ! = a repeat was not active. This is a sample that favours compounds with a hit; in the whole collection about 4.1% have one here.

SMILES	TWEAK-Fn14 inh	TROY NFkB inh	LMP1 NFkB inh	TRPM1 prom inh	Shn3 inh set2	Peg3 promoter
CCCCN(CCCC)c1nc(-c2ccncc2)nc2ccccc12	27	26	-10	-2	30	52*
O=C(OCC(=O)N1CCN(C(=O)c2ccco2)CC1)c1ccccc1C(=O)c1ccc(Cl)cc1	6	-8	5	10	6	4
O=C(Cc1ccccc1)N/N=C/c1cc(Br)cc(Cl)c1O	25	36	21	17	46	53*
COC(=O)C1=NNC(C(=O)c2ccco2)C1c1ccccc1 (centres undefined)	-5	-13	4	3	14	10
O=C1CC(c2ccccc2)=NN1c1ccccc1	-18	52*	1	-9	-5	37
CC(CCc1ccccc1)NS(=O)(=O)c1ccccc1 (centres undefined)	6	-2	1	-7	17	7
CCN1CCN(Cc2ccc(NC(=O)c3cc(NC(=O)c4cc5cccc(OC)c5o4)cc(OC)c3)cc2C(F)(F)F)CC1	60*!	-11	-103	18	99*	104*
Cc1ccc(-c2n[nH]c(=S)n2/N=C/c2ccc(C)o2)cc1	-5	-7	-2	4	-5	20
COc1cc([N+](=O)[O-])ccc1NC(=O)Nn1cnnc1	-12	-21	3	-2	12	12
CCOc1ccc(NC(=O)c2ccc(NC(=O)Cc3n[nH]c(=O)c4ccccc34)cc2)cc1	-37	-8	0	3	-5	-10
CC(=O)Nc1ccccc1C	9	3	4	3	-18	11
COC(=O)c1c(-c2ccc3ccccc3c2)csc1NC(=O)Cc1ccc(OC)c(OC)c1	65*	47	13	16	59	42
COc1cc(/C=N/NC(=O)c2c(C)nc3ccc(Cl)cn23)cc(OC)c1OC	1	19	-5	9	-25	10
CCCCCCCN1C(Nc2ccccc2)=NC[C@@H]1Cc1ccccc1	-15	-13	2	-7	86*	40
CN(CC1CCCO1)S(=O)(=O)c1ccc(C(=O)Nc2ccccc2F)cc1 (centres undefined)	-6	-10	-5	-9	-2	-17
Cc1ccc(NC(=O)CCN2C(=O)CSC2=O)c(C)c1	74*	nt	10	3	-6	-9
CC(=O)[C@H]1CC[C@H]2[C@@H]3C[C@H](C)C4=CC(=O)CC[C@]4(C)[C@H]3[C@@H](O)C[C@]12C	-26	15	57*	-22	35	-7
CC(C)CC(=O)c1c[nH]c(C(=O)NCc2cccs2)c1	-4	-4	0	-9	nt	5
CCOC(=O)c1c(NC(=O)COc2ccc3ccc(=O)oc3c2)sc(C(=O)N(C)C)c1C	-12	21	-5	-14	9	-13
CC1CCC(C(C)C)C(OC(=O)Cn2c(-c3ccc(Br)cc3)[n+](C)c3ccccc32)C1 (centres undefined)	56*!	39	-1	91*	21	96*!
CCOC(=O)c1csc(Nc2nc3ccc(F)cc3s2)n1	105*	-23	-16	18	10	-117
Cc1ccc2nsnc2c1NC(=O)c1sc2ccccc2c1Cl	90*	86*	-6	-3	-22	4
O=C(NC(=S)N1CCN(c2ccc(O)cc2)CC1)c1ccco1	7	11	-1	-10	-25	4
Oc1c(C(Nc2cccc(C(F)(F)F)c2)c2cccnc2)ccc2cccnc12 (centres undefined)	20	0	7	-25	48	13
C=CCn1c(O)c(C=Nc2ccc(CN3CCCCC3)cc2)c(=O)[nH]c1=S	12	-5	nt	nt	3	-8
SMILES	TWEAK-Fn14 inh	TROY NFkB inh	LMP1 NFkB inh	TRPM1 prom inh	Shn3 inh set2	Peg3 promoter
O=C(O)c1ccc(N/N=C/c2cn(Cc3ccc(F)cc3)c3ccccc23)cc1	52*	33	-10	-18	-44	-118
CCCNC(=O)c1ccc(S(=O)(=O)c2ccc(OC)cc2)c([N+](=O)[O-])c1	72*	23	-9	48	21	49
Clc1ccc(-c2nc3nc4ccccc4nc3n2Cc2ccco2)cc1	59*	-5	-28	-28	-79	-198
Cc1ccc(-c2nc(-c3ccccn3)no2)cc1[N+](=O)[O-]	62*	25	28	-3	4	-68
c1ccc(-c2cc3c(N4CCN(c5ccccc5)CC4)ncnc3s2)cc1	42	27	6	2	-10	4
CC(C)(C)N=C1NC(=NC(C)(C)C)c2ccccc21	53*	-23	-1	-3	-3	10
COC1=C(OC)C(=O)C(CCCCCCCCCCO)=C(C)C1=O	77*	50*	nt	nt	15	-22
COc1ccc(CC(=O)Nc2nc(-c3cc(OC)ccc3OC)cs2)cc1	65*	20	-2	-13	19	27
Cc1onc(-c2c(F)cccc2Cl)c1C(=O)Nc1sc2c(c1C(N)=O)CCC2	44	19	3	13	36	52*
Cc1ccc(-c2nc3cc(N)ccc3o2)cc1	70*	-12	6	16	19	-125
CCN(CC)C(=O)c1oc2ccc(S(=O)(=O)N3CCCCCC3)cc2c1C	15	9	3	4	69	11
O=C1/C(=C/c2ccccc2)CCCc2ccccc21	-15	-26	-4	-36	-130	-56
CCOC(=O)C1=C(CSc2nc3ccccc3s2)NC(=O)NC1c1cc(C)ccc1C (centres undefined)	30	12	-2	5	1	30
CC(=O)c1cccc(NC(=O)CSc2nc(N3CCCCC3)nc(N3CCCCC3)n2)c1	54*	57*	-36	-20	-15	-56
COc1ccc(N2CCN(C(=O)CSc3ncccc3-c3nc4ccccc4[nH]3)CC2)cc1	32	4	11	18	26	-10
O=C(COc1ccc2ccccc2c1)NCCNC(=O)COc1ccc2ccccc2c1	-13	-4	54*	14	8	13
CS(=O)(=O)c1cnc(-c2ccccc2)nc1Sc1ccc(F)cc1	13	-5	3	-5	2	5
Cc1cc(C(=O)COC(=O)c2cccnc2Cl)c(C)n1CC1CCCO1 (centres undefined)	99*	88*	65*	58	56	48
Cn1c(=O)c2[nH]c(N=Nc3ccc(N)cc3N)nc2n(C)c1=O	8	-12	51*	10	-2	10
Cc1cccc(C(=O)NNC(=S)NC(=O)c2cccs2)c1	-12	-27	2	9	-15	-14
O=C(O)c1cc(-c2ccc(Cl)c(Cl)c2)n(-c2ccc(F)cc2)n1	11	-3	-4	-3	9	17
COc1ccc(-c2sc(NC(=O)c3ccc(C)cc3)nc2-c2ccc([N+](=O)[O-])cc2)cc1	8	-11	5	-6	8	16
CCCCCCCCCCCCCCCC[N+](C)(C)CCl	-27	3	0	-3	83	100*
Cc1ccc(NC(=O)C2CCCN(S(=O)(=O)c3c(C)noc3C)C2)cc1 (centres undefined)	9	13	1	4	85*	14
